# In PubChem BioAssay:
# Active and inactive are the calls of the source.
# Key:
# [1] = small molecules captured by biotinylated probe aFSTL3 – biochemical, small-molecule microarray, fluorescence 635/667, stem cell growth factor project, primary screen (AID 1064); conditions: higher = more signal;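 also: measures binding of the biotinylated anti-FSTL3 antibody to printed compounds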
# [2] = binders from COS7 lysate, DM2A8 probe, primary screen, torsin A project, cell lysate, small-molecule microarray, fluorescence 635/667 (AID 1065); conditions: higher = more signal, COS7 lysate expressing mutant human TOR1A
# [3] = small molecules captured by biotinylated probe aFGF2 – biochemical, small-molecule microarray, fluorescence 635/667, stem cell growth factor project, primary screen (AID 1067); conditions: higher = more signal;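 also: measures binding of biotinylated aFGF2 protein to printed compounds on slides; z-score merges feature fluorescence and signal-to-noise across triplicate slides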
# [4] = small molecules captured by biotinylated probe aFGF10 – biochemical, small-molecule microarray, fluorescence 635/667, stem cell growth factor project, primary screen (AID 1071); conditions: higher = more signal;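 also: score merges 667 nm spot intensity and signal to noise from triplicate slides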
# [5] = biological target: Neurogenic locus notch homolog protein 2 (Homo sapiens) (UniProt Q04721); assay: small molecules binding Notch2 protein – biochemical, small-molecule microarray, 635 nm fluorescence, stem cell growth factors, primary screen (AID 1073); conditions: higher = more signal
# [6] = biological target: Pro-neuregulin-1, membrane-bound isoform (Homo sapiens) (UniProt Q02297); assay: small molecules binding neuregulin-1 protein – biochemical, small-molecule microarray, fluorescence 635/667, psychiatric disease protein project, primary screen (AID 1075); conditions: NRG1 binding, 635 nm fluorescence, higher = more signal;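 also: score combines 667 nm spot fluorescence with signal to noise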
# Chain of Pro-neuregulin-1, membrane-bound isoform (Homo sapiens) (Q02297 whole entry, looked up, the tested form may be a part, canonical isoform): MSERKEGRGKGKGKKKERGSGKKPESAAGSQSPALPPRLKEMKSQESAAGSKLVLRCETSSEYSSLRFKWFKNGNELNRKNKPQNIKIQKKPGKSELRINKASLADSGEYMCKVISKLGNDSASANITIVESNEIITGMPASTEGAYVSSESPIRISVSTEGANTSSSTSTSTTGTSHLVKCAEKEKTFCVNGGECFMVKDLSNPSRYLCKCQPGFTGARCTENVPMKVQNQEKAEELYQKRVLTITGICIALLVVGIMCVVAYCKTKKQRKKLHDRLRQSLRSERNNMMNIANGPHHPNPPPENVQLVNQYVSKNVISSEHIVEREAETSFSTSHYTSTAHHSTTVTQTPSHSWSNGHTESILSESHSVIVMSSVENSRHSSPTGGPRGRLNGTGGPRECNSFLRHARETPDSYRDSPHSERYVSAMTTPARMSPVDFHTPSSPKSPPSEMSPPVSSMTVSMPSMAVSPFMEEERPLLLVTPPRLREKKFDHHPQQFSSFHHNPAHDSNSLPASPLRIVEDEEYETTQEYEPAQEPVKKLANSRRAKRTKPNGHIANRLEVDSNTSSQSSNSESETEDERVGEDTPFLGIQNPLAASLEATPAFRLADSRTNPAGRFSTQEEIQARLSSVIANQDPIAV
# [7] = system: Neuregulin-1 EGF-like domain; assay: small molecules binding NRG1 EGF domain – biochemical, small-molecule microarray, 635 nm fluorescence, primary screen (AID 1081); conditions: higher = more signal;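 also: binding of the protein to compounds printed on small-molecule microarray slides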
# [8] = FRG1 expression reporter modulators in myotubes – cell-based, C2C12 myotubes, firefly/Renilla luciferase, luminescence, FRG1 inhibition for FSHD, primary screen (AID 1084); conditions: FRG1 promoter luciferase, higher = more signal, called active from +8 up or from −8 down
# [9] = small molecules captured by biotinylated probe aFST – biochemical, small-molecule microarray, fluorescence 635/667, stem cell growth factor project, primary screen (AID 1086); conditions: higher = more signal;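 also: score merges 667 nm fluorescence with signal-to-noise of each printed compound spot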
# [10] = binders of probe aHhip on microarray, primary screen, stem cell growth factor project, biochemical, small-molecule microarray, fluorescence 635/667 (AID 1087); conditions: higher = more signal;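 also: score merges spot fluorescence at 667nm with spot signal to noise ratio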
# [11] = system: PRMT1 (protein arginine N-methyltransferase 1); assay: small molecules binding arginine methyltransferase PRMT1 – biochemical, small-molecule microarray, 635 nm fluorescence, primary screen (AID 1088); conditions: higher = more signal;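 also: binding of Prmt1 protein to compounds spotted on small-molecule microarray slides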
# [12] = growth effects on S. cerevisiae YJM789 – YJM789 clinical isolate, OD600, 24 h, basal, primary screen (AID 1089); conditions: higher = more signal, called active from +8 up or from −8 down;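 also: growth of clinical yeast isolate S. cerevisiae YJM 789 seeded 1000 cells per well; test concentration not given here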
# [13] = S. pombe growth modifiers, basal conditions – strain 972, OD600, 24 h, no modulator, primary screen (AID 1090);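 also: basal condition with compound alone and no growth modifier present; test concentration not given here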; conditions: S. pombe 972 growth, higher = more signal, called active from +8 up or from −8 down
# [14] = budding yeast growth modifiers under rapamycin – strain BY4716, OD600, 96 h, primary screen (AID 1091); also: test concentration not given here; conditions: S. cerevisiae BY4716 + rapamycin, higher = more signal, called active from +8 up or from −8 down
# [15] = biological target: Torsin-1A-interacting protein 2 (Homo sapiens) (UniProt Q8NFQ8); assay: small molecules binding lysate-expressed LULL1 – cell lysate, human LULL1 lysate, 635/667 nm fluorescence, primary screen (AID 1092); conditions: small-molecule microarray, hLULL1 lysate binding, 635 nm fluorescence; higher = more signal;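 also: probe is lysate of COS7 cells overexpressing human LULL1; score merges per-feature 667 nm fluorescence with signal-to-noise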
# Chain of Torsin-1A-interacting protein 2 (Homo sapiens) (Q8NFQ8 whole entry, looked up): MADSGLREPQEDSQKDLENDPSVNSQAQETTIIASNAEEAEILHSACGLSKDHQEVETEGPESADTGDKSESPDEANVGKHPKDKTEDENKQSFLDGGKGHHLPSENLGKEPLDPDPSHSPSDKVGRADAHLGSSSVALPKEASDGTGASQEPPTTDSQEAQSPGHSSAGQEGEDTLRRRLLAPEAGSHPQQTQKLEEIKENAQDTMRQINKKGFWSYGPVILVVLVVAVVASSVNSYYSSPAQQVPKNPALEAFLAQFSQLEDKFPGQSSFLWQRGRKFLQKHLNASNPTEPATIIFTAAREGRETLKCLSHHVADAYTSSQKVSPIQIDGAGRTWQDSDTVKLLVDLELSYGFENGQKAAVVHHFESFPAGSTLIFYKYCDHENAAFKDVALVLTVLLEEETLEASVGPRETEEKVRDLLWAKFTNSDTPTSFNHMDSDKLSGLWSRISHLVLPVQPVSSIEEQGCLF
# [16] = optical density change of DRC41 E. coli – strain DRC41, OD650, 24 h, E. coli filamentation project, primary screen (AID 1093);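 also: MC1000 strain lacking acrAB efflux and sulA so SOS filamentation is blocked; test concentration not given here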; conditions: E. coli DRC41 growth, higher = more signal, called active from +8 up or from −8 down
# [17] = probe aLefty2 binding to arrayed compounds – biochemical, biotinylated probe, 635/667 nm fluorescence, primary screen (AID 1094); conditions: small-molecule microarray, higher = more signal;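 also: score merges spot fluorescence near 667 nm with spot signal-to-noise ratio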
# [18] = system: Noggin (protein binding on small-molecule microarray); assay: small molecules binding Noggin protein – biochemical, 635/667 nm fluorescence, primary screen (AID 1095); conditions: 635 nm fluorescence, higher = more signal;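 also: score merges 667 nm feature fluorescence with signal to noise over triplicate slides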
# [19] = biological target: Neurogenic locus notch homolog protein 3 (Homo sapiens) (UniProt Q9UM47); assay: small molecules binding NOTCH3 protein – biochemical, 635/667 nm fluorescence, primary screen (AID 1096); conditions: small-molecule microarray, 635 nm fluorescence, higher = more signal
# Chain of Neurogenic locus notch homolog protein 3 (Homo sapiens) (Q9UM47 whole entry, looked up): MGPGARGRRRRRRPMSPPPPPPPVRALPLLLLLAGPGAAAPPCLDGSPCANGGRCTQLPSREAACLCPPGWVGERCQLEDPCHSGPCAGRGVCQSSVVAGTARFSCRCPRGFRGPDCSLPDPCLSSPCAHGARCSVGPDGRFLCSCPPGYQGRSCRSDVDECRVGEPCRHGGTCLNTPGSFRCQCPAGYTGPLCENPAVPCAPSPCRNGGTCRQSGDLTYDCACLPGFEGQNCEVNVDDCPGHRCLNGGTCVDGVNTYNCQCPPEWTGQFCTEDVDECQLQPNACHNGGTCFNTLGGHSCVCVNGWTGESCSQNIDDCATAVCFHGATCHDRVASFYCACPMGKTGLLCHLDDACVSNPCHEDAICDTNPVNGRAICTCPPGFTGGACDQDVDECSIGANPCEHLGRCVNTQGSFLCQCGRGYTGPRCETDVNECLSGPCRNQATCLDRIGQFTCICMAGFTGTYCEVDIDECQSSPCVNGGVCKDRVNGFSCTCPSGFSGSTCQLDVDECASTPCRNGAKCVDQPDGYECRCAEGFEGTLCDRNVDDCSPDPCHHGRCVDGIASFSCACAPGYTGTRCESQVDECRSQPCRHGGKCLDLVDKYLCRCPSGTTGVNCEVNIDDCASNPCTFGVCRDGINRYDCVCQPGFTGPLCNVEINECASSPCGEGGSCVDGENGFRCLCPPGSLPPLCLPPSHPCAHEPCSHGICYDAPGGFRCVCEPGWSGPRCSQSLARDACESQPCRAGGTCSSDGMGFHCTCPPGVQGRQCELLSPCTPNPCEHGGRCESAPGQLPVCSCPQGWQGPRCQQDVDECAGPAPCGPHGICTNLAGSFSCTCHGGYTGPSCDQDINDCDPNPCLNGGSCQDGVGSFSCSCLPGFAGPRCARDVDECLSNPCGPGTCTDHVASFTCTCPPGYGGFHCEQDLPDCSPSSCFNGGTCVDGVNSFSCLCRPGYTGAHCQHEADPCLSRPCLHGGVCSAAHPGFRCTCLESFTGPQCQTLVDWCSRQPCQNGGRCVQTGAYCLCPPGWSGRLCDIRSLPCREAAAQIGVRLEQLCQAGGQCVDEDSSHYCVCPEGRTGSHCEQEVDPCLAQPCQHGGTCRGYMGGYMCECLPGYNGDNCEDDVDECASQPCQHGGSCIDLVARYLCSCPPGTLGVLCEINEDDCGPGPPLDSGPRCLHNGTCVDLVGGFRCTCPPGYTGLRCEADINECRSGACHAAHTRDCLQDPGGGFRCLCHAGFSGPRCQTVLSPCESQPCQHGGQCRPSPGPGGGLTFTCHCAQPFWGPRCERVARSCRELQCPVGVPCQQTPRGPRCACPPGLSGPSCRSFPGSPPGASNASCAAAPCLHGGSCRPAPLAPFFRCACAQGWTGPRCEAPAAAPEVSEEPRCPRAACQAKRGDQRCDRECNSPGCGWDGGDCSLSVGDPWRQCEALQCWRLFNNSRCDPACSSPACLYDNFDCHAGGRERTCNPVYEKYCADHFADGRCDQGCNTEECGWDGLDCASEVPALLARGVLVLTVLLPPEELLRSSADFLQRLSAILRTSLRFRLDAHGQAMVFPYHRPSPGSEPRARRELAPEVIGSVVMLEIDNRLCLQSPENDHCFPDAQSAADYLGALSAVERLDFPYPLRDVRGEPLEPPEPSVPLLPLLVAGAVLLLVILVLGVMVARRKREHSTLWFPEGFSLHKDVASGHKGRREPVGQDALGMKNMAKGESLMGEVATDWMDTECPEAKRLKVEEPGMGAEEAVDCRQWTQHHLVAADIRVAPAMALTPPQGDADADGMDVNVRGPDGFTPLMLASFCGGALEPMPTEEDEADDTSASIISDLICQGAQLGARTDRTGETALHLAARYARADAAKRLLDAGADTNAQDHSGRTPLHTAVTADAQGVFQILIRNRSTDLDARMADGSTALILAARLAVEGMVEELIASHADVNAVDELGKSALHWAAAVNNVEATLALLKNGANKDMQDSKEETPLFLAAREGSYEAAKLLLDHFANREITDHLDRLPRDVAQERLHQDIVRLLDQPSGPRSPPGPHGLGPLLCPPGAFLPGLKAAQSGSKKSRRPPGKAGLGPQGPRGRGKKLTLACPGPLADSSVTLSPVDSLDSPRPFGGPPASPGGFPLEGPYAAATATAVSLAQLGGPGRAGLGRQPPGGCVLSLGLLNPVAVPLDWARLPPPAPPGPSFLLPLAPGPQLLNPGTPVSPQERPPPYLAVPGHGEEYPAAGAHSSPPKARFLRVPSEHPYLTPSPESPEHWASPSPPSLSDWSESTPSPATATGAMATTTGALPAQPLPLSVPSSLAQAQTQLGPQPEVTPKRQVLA
# [20] = probe aEGFR binding to arrayed compounds – biochemical, biotinylated probe, 635/667 nm fluorescence, primary screen (AID 1097); conditions: small-molecule microarray, higher = more signal;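 also: probe is a biotinylated anti-EGFR antibody binding compounds printed on slides; score combines fluorescence near 667 nm and signal to noise of each spot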
SMILES,composite z-score [1],composite z-score [2],composite z-score [3],composite z-score [4],composite z-score [5],composite z-score [6],composite z-score [7],z-score [8],composite z-score [9],composite z-score [10],composite z-score [11],z-score [12],z-score [13],z-score [14],composite z-score [15],z-score [16],composite z-score [17],composite z-score [18],composite z-score [19],composite z-score [20]
COc1ccc(C(O)C2C=CC3C(=O)N(c4ccccc4)C(=O)C3N2Nc2ccc([N+](=O)[O-])cc2)cc1OCc1ccccc1 (stereo not given),2,-0.14,0.649,1.06,1.29,2.06,1.26,0.565 (inactive),2.36,1.2,0.923,-0.225 (inactive),1.57 (inactive),0.989 (inactive),2.72,-1.29 (inactive),1.25,0.322,1.11,0.852
C#CCN(C(/C=C/c1ccccc1)CO)C(C(=O)O)c1ccccc1 (stereo not given),-0.27,-0.769,-0.159,0.263,0.0504,-0.165,-0.435,1.2 (inactive),-0.652,-0.284,-1.05,0.339 (inactive),-1.13 (inactive),0.148 (inactive),-0.595,2.19 (inactive),-0.0849,0.274,-0.715,-0.101
Cc1ccc(S[C@]2(C(=O)NCc3ccccc3)CC(=O)N(Cc3ccccc3Cl)[C@@H]2c2ccc(CO)cc2I)cc1,0.715,-1.06,-0.104,-0.638,-0.848,0.288,0.539,-0.0143 (inactive),-0.319,-0.0645,1.08,-3.68 (inactive),-3.05 (inactive),0.103 (inactive),1.65,-0.592 (inactive),0.114,-1.07,-0.109,-0.168
Cc1c(NC(=O)CC#N)c(=O)n(-c2ccccc2)n1C,-0.436,0.114,-0.0996,0.374,0.348,0.379,0.483,1.66 (inactive),0.404,-0.498,0.175,-1.36 (inactive),-0.263 (inactive),-0.722 (inactive),1.16,-0.325 (inactive),-0.225,0.407,0.66,-0.0856
COC(=O)[C@]1(Cc2ccccc2N=[N+]=[N-])N=C(c2ccc(OCCCO)cc2)O[C@@H]1c1ccccc1N=[N+]=[N-],-0.13,-0.126,-0.0512,-0.102,0.374,0.46,1.1,3.58 (inactive),0.197,-0.0994,0.822,0.189 (inactive),-0.0643 (inactive),14.9 (active),0.59,-0.962 (inactive),-0.166,0.347,0.251,-0.0656
CC(C)NC(=O)[C@@H]1c2ccccc2C(=O)N(Cc2ccccc2Cl)[C@H]1c1ccc(CO)cc1,0.717,0.337,-0.145,-0.277,-0.387,1.49,1.39,-1.84 (inactive),-0.216,-0.137,1.4,0.759 (inactive),0.247 (inactive),0.173 (inactive),1.8,1.19 (inactive),-0.053,-0.384,0.143,-0.287
N#Cc1ccc(NN2C(C(O)c3cccs3)C=CC3C(=O)N(c4ccccc4)C(=O)C32)cc1 (stereo not given),0.106,0.145,0.0887,0.546,1.47,1.93,1.06,-0.911 (inactive),0.632,-0.236,0.843,-1.34 (inactive),1.73 (inactive),2.72 (inactive),3.35,-0.445 (inactive),-0.0768,-0.187,0.708,-0.0357
CC(=O)NCCCC[C@@H]1NC(=O)[C@@H]2C[C@H](C(=O)NCCCCN(C)C)[C@H](c3ccc(O)cc3)N2C1=O,0.641,-0.241,-0.168,-0.971,-1.09,-0.463,0.939,-0.816 (inactive),-0.0292,0.0373,-0.0942,-0.442 (inactive),0.169 (inactive),-0.687 (inactive),1.65,1.14 (inactive),-0.0906,-0.126,-0.322,-0.109
COCCOC(=O)N1C(=O)[C@@]2(c3cc(C#CCNC(N)=O)ccc31)[C@H](C(=O)N1CCc3cc(OC)c(OC)cc3C1)[C@H]1C(=O)O[C@H](c3ccccc3)[C@H](c3ccccc3)N1[C@@H]2c1ccc(OCCO)cc1,-0.222,0.388,-0.0293,0.392,0.578,0.0155,0.172,0.363 (inactive),0.536,0.12,1.08,0.854 (inactive),0.575 (inactive),4.41 (inactive),0.277,0.692 (inactive),-0.0163,1.3,1.13,-0.0734
COc1ccc(CCNC(=O)[C@@H]2c3ccccc3C(=O)N(Cc3ccc(OC(F)(F)F)cc3)[C@H]2c2ccc(CO)cc2)cc1,0.111,0.321,-0.0937,0.252,0.0125,0.75,0.882,-2.61 (inactive),0.322,-0.0672,1.55,-0.392 (inactive),-0.51 (inactive),-0.0066 (inactive),2.48,-0.652 (inactive),-0.169,0.54,0.342,-0.0967
